High-throughput results as filed in PubChem BioAssay.
SENP8 block-1: inhibitors of human SENP8 protease; Q96LD8; purified SENP8, Z-RLRGG-aminoluciferin cleavage, luminescence; inhibition, % at 10 µM; 330,000 tested, 1.2% active; AID 2540; in the data active means inhibition above about 50%
Target sequence (Q96LD8 whole entry, looked up): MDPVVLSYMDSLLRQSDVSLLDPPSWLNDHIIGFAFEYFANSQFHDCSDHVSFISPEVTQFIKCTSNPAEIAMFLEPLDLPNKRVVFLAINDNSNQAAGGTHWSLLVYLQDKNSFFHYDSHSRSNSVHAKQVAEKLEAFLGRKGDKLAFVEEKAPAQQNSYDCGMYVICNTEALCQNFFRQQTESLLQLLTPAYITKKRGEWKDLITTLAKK
Platelet DG rel: platelet dense granule release activity; human platelet-rich plasma, SFLLRN dense granule ATP release, luminescence; inhibition, %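 (compounds screened at 7.5 µM in platelet-rich plasma)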; 300,000 tested, 0.22% active;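 active means mean replicate score, as percent of positive control, at or above 50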
SENP8 block-2: SENP8 (human) protease inhibition; Q96LD8; recombinant SENP8, Nedd8 substrate fluorescence; inhibition, % at 20 µM; 360,000 tested, 0.64% active; AID 602440; in the data active means inhibition mostly above about 40%, no sharp cut-off; inactive means mostly below about 27%
SENP7 inh: inhibitors of human SENP7 protease; AID 434973; Q9BQF6; 330,000 tested, 1.5% active; recombinant SENP7, Z-RLRGG-aminoluciferin luminescence, 40 min; inhibition, % at 5 µM;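 active means inhibition above about 50% at the single test dose, limit read from the data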
Target sequence (Q9BQF6 706-1050 limits assumed): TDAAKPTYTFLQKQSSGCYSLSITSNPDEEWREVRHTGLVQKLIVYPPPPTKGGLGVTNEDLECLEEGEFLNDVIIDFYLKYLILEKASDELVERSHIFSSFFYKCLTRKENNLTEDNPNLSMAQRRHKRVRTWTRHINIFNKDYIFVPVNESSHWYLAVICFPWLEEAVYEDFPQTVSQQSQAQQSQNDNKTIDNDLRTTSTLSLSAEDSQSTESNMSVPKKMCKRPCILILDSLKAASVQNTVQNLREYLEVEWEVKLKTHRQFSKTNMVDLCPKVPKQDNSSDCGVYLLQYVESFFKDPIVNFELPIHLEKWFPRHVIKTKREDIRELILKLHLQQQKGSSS
SENP6 block: blocks the human protease SENP6. Q9GZR1. Recombinant SENP6 catalytic domain, aminoluciferin luminescence. inhibition, % at 10 µM. 330,000 tested, 1.8% active. AID 2599;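 active means inhibition above about 50% at the single tested dose, limit read from the data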
SENP8 confirm: confirmation of human SENP8 protease inhibitors; 6,200 tested, 40% active; inhibition, % at 12.5 µM; Recombinant SENP8, Z-RLRGG-aminoluciferin luminescence, 60 min; AID 488912; shares compounds with SENP7 inh;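 active means mean inhibition across replicates above about 50%, limit read from the data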
SENP6 confirm: human SENP6 inhibition, confirmed. shares compounds with SENP7 inh. recombinant SENP6, Z-RLRGG-aminoluciferin luminescence. inhibition, % at 12.5 µM. 6,200 tested, 58% active
SENP7 conf: human SENP7 inhibition, confirmed; shares compounds with SENP7 inh; recombinant SENP7, Z-RLRGG-aminoluciferin luminescence, 40 min; inhibition, % at 12.5 µM; 6,200 tested, 69% active
Casp3 SENP sel: inhibits human caspase-3 in SENP selectivity test; shares compounds with SENP7 inh; purified caspase-3, Z-DEVD-aminoluciferin luminescence, 60 min; inhibition, % at 12.5 µM; 6,200 tested, 60% active; AID 488918;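 active means mean inhibition above about 50%, limit read from the data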
Luc interf: counter-screen for SENP inhibitors: luminescence interference | shares compounds with SENP7 inh | Pre-incubated SENP8/Z-RLRGG-aminoluciferin, luciferase luminescence interference | inhibition, % at 12.5 µM | 6,200 tested, 39% active;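 active means mean inhibition above about 50% when retested at one dose, limit read from the data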
A number is an active result; 0 = inactive; - = no result given. Shown are actives, neighbours in structure and some others; about 2.4% of the full set was active somewhere.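 How the source made its calls, unless noted: active means mean inhibition above about 50% in the one-dose retest (limit read from the data); inactive means the rest.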

SMILES	SENP8 block-1	Platelet DG rel	SENP8 block-2	SENP7 inh	SENP6 block	SENP8 confirm	SENP6 confirm	SENP7 conf	Casp3 SENP sel	Luc interf
CCOC(=O)c1ccc(-n2c(CN3CCOCC3)nc3ccc([N+](=O)[O-])cc3c2=O)cc1	0	0	0	0	0	-	-	-	-	-
Oc1c(-c2cc(-c3ccco3)[nH]n2)ccc2ccccc12	55	0	0	55	0	0	69	86	0	0
Cc1ccc2nc(NC(=O)c3ccco3)sc2c1	93	0	0	96	92	0	94	101	92	58
CCOc1cccc(C(=O)Nc2cccc(C(C)=O)c2)c1	0	0	0	0	0	-	-	-	-	-
COc1cc2nn(-c3ccccc3N)nc2cc1OC	-	-	0	-	-	-	-	-	-	-
Nc1ccc(Br)c2cccnc12	75	0	0	62	85	0	63	0	0	0
CC(C)(C)NC(=O)CN(C(=O)CSc1nnc(COc2ccccc2)o1)c1cccc(F)c1	0	0	0	52	0	0	0	0	0	0
O=[N+]([O-])c1nn(-c2ccc3c(c2)OCCO3)n(O)c1=NCCCO	0	0	0	0	0	-	-	-	-	-
Cc1ccsc1/C=N/Nc1cccc(C(=O)O)c1	97	0	0	100	98	98	99	102	97	98
Cc1cccc(C(=O)Nc2ccc(S(=O)(=O)Nc3nc(C)cc(C)n3)cc2)c1	0	0	0	0	0	-	-	-	-	-
C(=N\N=C\c1ccccc1)/c1ccccc1	65	0	0	69	83	0	67	94	62	0
Cc1ncoc1C(=O)N1CCCC(C(=O)c2ccc(-c3ccccc3)cc2)C1 (configuration not stated)	0	0	0	0	0	-	-	-	-	-
Cc1cc(C)n(CCN(C)C(=O)C2CCC(=O)N(CCc3cccc(F)c3)C2)n1 (configuration not stated)	0	0	0	0	0	-	-	-	-	-
CCCCC(=O)Nc1cc2nn(-c3ccc(OC)cc3)nc2cc1C	0	0	0	0	0	-	-	-	-	-
O=C(Nc1nnc(CSCc2ccccc2F)s1)c1cccc([N+](=O)[O-])c1	0	0	0	0	56	0	0	0	0	0
Cc1ccc(NC(=O)COC(=O)c2ccc([N+](=O)[O-])s2)c(C)c1	0	0	0	0	0	-	-	-	-	-
CCc1ccc(O)c(-c2cc(C(=O)Nc3cccnc3)[nH]n2)c1	0	0	0	0	0	-	-	-	-	-
CC(=O)NCCC1CCN(C(=O)c2cc(COc3ccc(C)nc3)on2)CC1	0	0	0	0	0	-	-	-	-	-
COc1ccc2cc3cc(C(=O)N4CCCCC4C)oc3nc2c1 (configuration not stated)	52	0	0	67	64	64	61	88	75	0
CCCCOc1ccc(-c2nc(-c3cccnc3)no2)cc1	64.1	0	0	78.9	81.0	0	0	0	0	0
COc1cc(SC)ccc1C(=O)OCC(=O)NCCC1=CCCCC1	0	0	0	0	0	-	-	-	-	-
COc1ccc(N(C(=O)c2ccco2)C(C(=O)NC2CCCC2)c2ccc(N3CCOCC3)cc2)c(OC)c1 (configuration not stated)	0	0	0	0	0	-	-	-	-	-
COc1cc(OC)cc(C(=O)Nc2ccc3nc4n(c(=O)c3c2)CCCC4)c1	77	0	0	86	87	58	82	96	92	80
CC1CCN(c2ccc(-c3cccc(NC(=O)c4ccco4)c3)nn2)CC1	59	0	0	74	79	66	69	88	66	0
Cc1cc(C(=O)NCc2ccco2)c2ccccc2n1	0	0	0	0	0	-	-	-	-	-
SMILES	SENP8 block-1	Platelet DG rel	SENP8 block-2	SENP7 inh	SENP6 block	SENP8 confirm	SENP6 confirm	SENP7 conf	Casp3 SENP sel	Luc interf
COc1cc2c(C(=O)N3CCOCC3)c(CSc3ccccc3)n(C)c2cc1Br	0	0	0	0	0	-	-	-	-	-
CCOC(=O)N1CCC(NS(=O)(=O)c2ccc(NC(C)=O)c(Cl)c2)CC1	0	0	0	0	0	-	-	-	-	-
Cc1ccc(C(=O)NCCn2c(N)c(C#N)c3nc4ccccc4nc32)cc1	0	0	0	0	0	-	-	-	-	-
O=C(c1ccc2c(c1)OCO2)N1CCCC1	0	0	0	0	0	-	-	-	-	-
Cc1cc(C)cc(NC2=C(N)C(=O)c3ccccc3C2=O)c1	0	0	48	0	70	0	0	0	0	0
COc1ccc2c(=O)c3c(=O)n(Cc4ccco4)c(-c4ccco4)nc3oc2c1	0	0	0	0	0	-	-	-	-	-
O=c1[nH]c2ccc(S(=O)(=O)N3CCN(c4ccc(F)cc4)CC3)cc2o1	54.8	0	0	0	0	0	0	0	0	0
COc1ccc(NC(=O)Nc2nccs2)cc1	0	0	0	56	74	0	0	80	77	63
CCCOc1ncnc2c1[nH]c1ccccc12	0	0	0	0	0	-	-	-	-	-
O=C(C1CC1)N1CCC(c2nc(-c3ccc(S(=O)(=O)N4CCCC4)cc3)no2)CC1	0	0	0	84	0	0	0	0	0	0
ClC(=C\c1ccccc1)/C=N/N1CCN(c2ccccn2)CC1	0	0	0	54	0	0	0	0	0	0
CCC(=O)Nc1cccc(-c2ccc(N3CCC(C)CC3)nn2)c1	0	0	0	59	69	0	56	84	73	0
Cn1c(CC(=O)Nc2ccccc2F)nnc1SCC(=O)NC1=NCCS1	0	0	0	0	0	-	-	-	-	-
O=C(Nc1ccc(CSc2ccccc2)cc1)c1ccccc1	0	0	0	59	0	0	0	0	0	0
O=C(Nc1ccc2[nH]c(=S)sc2c1)Nc1ccccc1F	95	0	0	99	97	99	100	104	98	90
CCOc1ccc(/C=C2\SC(=S)N(CCC(=O)O)C2=O)cc1	97	0	0	60	99	97	100	103	0	92
CCOC(=O)C(=O)c1cn(C2OCC(OC(C)=O)C(OC(C)=O)C2OC(C)=O)c2ccccc12 (configuration not stated)	0	0	0	0	0	-	-	-	-	-
CCCC(=Nc1ccccc1)C1=C(O)C(C(=O)OC)C(C)(C)CC1=O (configuration not stated)	0	0	0	0	0	-	-	-	-	-
COc1cccc(NC(=O)Nc2ccc3c(c2)CCC3)c1	52.1	0	0	66.7	57.9	0	0	83.0	-	0
COc1ccc2nc(NC(=O)c3cnccn3)sc2c1	0	0	0	76	0	0	0	82	80	0
Cc1cc(O)c(-c2cc(C(=O)Nc3cccnc3)[nH]n2)cc1C	0	0	0	71	0	0	0	66	0	0
COc1ccc(-c2cc3ccccc3[nH]2)cc1	0	0	0	61	53	0	0	66	0	0
CCN(CC(=O)Nc1c(F)cccc1F)C(=O)CCCc1cccs1	0	-	0	0	0	-	-	-	-	-
